Results as given in PubChem BioAssay (EPA / NIEHS).
Results filed as inconclusive are left out. Active and inactive are the calls of the source. Rule for the calls, unless noted: active = hit-call score of the fitted dose curve at least 0.9, where 1 is the maximum; inactive = score below 0.9.

Experiments:
[1] = CCTE_Mundy_HCI_hNP1_Casp3_7: CCTE's Caspase-Glo 3/7 Assay in human neuroprogenitor cells for Apoptosis, Mundy Lab (AID 2284240)
Outline: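 Luminescent caspase-3/7 readout, 26.5 h post-dose, in human neural progenitor cells from WA09 embryonic stem cells. Cells grew 40–44 h at 37 °C, 5% CO2 before chemical addition. Activity analysed as signal increase over DMSO baseline.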

[2] = CCTE_Mundy_HCI_hNP1_CellTiter: CCTE's Cell Titer-Glo 2 Assay in human neuroprogenitor cells for Viability, Mundy Lab (AID 2284241; active = hit-call score of the fitted dose curve at least 0.9, where 1 is the maximum)
Outline: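 Viability read as luminescent ATP content (CellTiter-Glo, 30 min room temperature) twenty-four hours after dosing, relative to DMSO. Cells: WA09-derived hNP1 neuroprogenitors on poly-L-ornithine/laminin, plated 40 to 44 hours before chemical.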

[3] = CCTE_Mundy_HCI_iCellGluta_NOG_NeuriteCount: CCTE's Neurite Outgrowth Assay in iCellGluta cells for Neurite Count, Mundy Lab (AID 2284342; active = hit-call score of the fitted dose curve at least 0.9, where 1 is the maximum;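 note: chemical exposure about 48 hours starting 2 hours after plating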)
[4] = CCTE_Padilla_ZF_Score.Craniofacial: CCTE's 144 Hour Post-fertilization zebrafish Assay Score for Craniofacial Malformation, Padilla Lab (AID 2284405)
Outline: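 Craniofacial defects were scored at 6 dpf by two blinded observers using stereomicroscopy. Exposure of wild-type embryos began at 6–8 hpf in sealed wells of 10% Hanks' solution at 26C, with chemical removed by rinsing at 5 dpf.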

[5] = CCTE_Padilla_ZF_Score.Edema: CCTE's 144 Hour Post-fertilization zebrafish Assay Score for Edema Malformation, Padilla Lab (AID 2284406)
Outline: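 Edema scored at 6 dpf by two blinded observers under a stereo microscope, in single outbred wild-type larvae exposed from 6-8 hpf in sealed wells (Hanks', 26C, 14:10 h light) and chemical-free after a 5 dpf rinse.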

[6] = CCTE_Padilla_ZF_Score.Spine: CCTE's 144 Hour Post-fertilization zebrafish Assay Score for Spine Malformation, Padilla Lab (AID 2284407)
Outline: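 Spine malformation scored at 6 dpf by two independent blinded observers under stereomicroscope, after static sealed exposure from 6–8 hpf at 26C in Hanks' solution with rinse on 5 dpf. Positive-direction fit against DMSO control.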

[7] = CCTE_Padilla_ZF_Score.Swim_bladder: CCTE's 144 Hour Post-fertilization zebrafish Assay Score for Swim Bladder Malformation, Padilla Lab (AID 2284408)
Outline: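 Swim bladder inflation scored at 6 dpf by two blinded observers under a stereo microscope. Exposure ran from 6–8 hpf in sealed wells of 10% Hanks' at 26C, with rinsing at 5 dpf; DMSO served as baseline.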

[8] = CCTE_Padilla_ZF_Score.Position: CCTE's 144 Hour Post-fertilization zebrafish Assay Score for Position, Padilla Lab (AID 2284409)
Outline: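 Wild-type zebrafish embryos (with chorions) exposed singly from 6–8 hpf in sealed wells of Hanks' solution at 26C, rinsed at 5 dpf. At 6 dpf, blinded assessors scored abnormal water-column position by brightfield stereomicroscopy, relative to DMSO.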

[9] = CCTE_Padilla_ZF_Score.Living: CCTE's 144 Hour Post-fertilization zebrafish Assay Score for Viability, Padilla Lab (AID 2284410);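 note: larval death at 6 dpf judged by absent heartbeat or coagulation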
Outline: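 Mortality at 6 dpf, judged as absent heartbeat or coagulation by two blinded observers, after sealed static exposure beginning at 6–8 hpf at 26C. Larvae were rinsed free of chemical at 5 dpf, and activity was fitted relative to DMSO.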

[10] = CCTE_Padilla_ZF_Score.General: CCTE's 144 Hour Post-fertilization zebrafish Assay Score for General Malformation, Padilla Lab (AID 2284411)
Outline: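 Malformation, death and hatching were scored at 6 dpf by two blinded observers under a stereo microscope. Embryos were dosed singly from 6-8 hpf in sealed plates of 10% Hanks' at 26C and rinsed on 5 dpf; DMSO baseline.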

[11] = CCTE_Padilla_ZF_Score.Tail: CCTE's 144 Hour Post-fertilization zebrafish Assay Score for Tail Malformation, Padilla Lab (AID 2284414)
Outline: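 Tail malformations were scored at 6 dpf by two blinded assessors under a stereo microscope. Chorionated embryos had been exposed from 6-8 hpf in sealed wells of 10% Hanks' at 26 C, then rinsed free of chemical at 5 dpf.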

[12] = CCTE_Padilla_ZF_Score.Blood_pooling: CCTE's 144 Hour Post-fertilization zebrafish Assay Score for Blood Pooling, Padilla Lab (AID 2284415)
Outline: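 Blood pooling was scored at 6 dpf under a stereo microscope by two blinded assessors, fitted upward against DMSO. Single embryos were dosed at 6–8 hpf in 10% Hanks', kept sealed at 26C (14:10 h cycle) and rinsed at 5 dpf.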

[13] = CCTE_Padilla_ZF_Score.Any: CCTE's 144 Hour Post-fertilization zebrafish Assay Score for Any Mortality or Malformation, Padilla Lab (AID 2284416)
Outline: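 Wild-type zebrafish embryos with chorions, one per well in 10% Hanks' from 6–8 hpf, dosed in sealed plates at 26 C, 14:10 h light:dark; rinsed at 5 dpf; blinded scoring at 6 dpf for death or malformation, versus DMSO.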

Measured: outcome

O=C(CC(=O)C(F)(F)F)C(F)(F)F
inactive: [1] | [2] | [3] | [4] | [5] | [6] | [7] | [8] | [9] | [10] | [11] | [12] | [13]
